Screen size: about 310,000 compounds; about 14,000 (4.5%) showed an effect of 50% or more. The effect is printed as a negative number. The entries come from a sample that favours strong results as a whole.
What follows are compounds tested against human ether-à-go-go-related gene (hERG) potassium channel (human, UniProt Q12809) (assay: primary screen, population patch clamp on CHO cells stably expressing hERG; higher = less effect of the substance).
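Further: peak tail current of the secondary pulse compared with the same well before compound.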

Chain of human ether-à-go-go-related gene (hERG) potassium channel (Q12809 whole entry, looked up): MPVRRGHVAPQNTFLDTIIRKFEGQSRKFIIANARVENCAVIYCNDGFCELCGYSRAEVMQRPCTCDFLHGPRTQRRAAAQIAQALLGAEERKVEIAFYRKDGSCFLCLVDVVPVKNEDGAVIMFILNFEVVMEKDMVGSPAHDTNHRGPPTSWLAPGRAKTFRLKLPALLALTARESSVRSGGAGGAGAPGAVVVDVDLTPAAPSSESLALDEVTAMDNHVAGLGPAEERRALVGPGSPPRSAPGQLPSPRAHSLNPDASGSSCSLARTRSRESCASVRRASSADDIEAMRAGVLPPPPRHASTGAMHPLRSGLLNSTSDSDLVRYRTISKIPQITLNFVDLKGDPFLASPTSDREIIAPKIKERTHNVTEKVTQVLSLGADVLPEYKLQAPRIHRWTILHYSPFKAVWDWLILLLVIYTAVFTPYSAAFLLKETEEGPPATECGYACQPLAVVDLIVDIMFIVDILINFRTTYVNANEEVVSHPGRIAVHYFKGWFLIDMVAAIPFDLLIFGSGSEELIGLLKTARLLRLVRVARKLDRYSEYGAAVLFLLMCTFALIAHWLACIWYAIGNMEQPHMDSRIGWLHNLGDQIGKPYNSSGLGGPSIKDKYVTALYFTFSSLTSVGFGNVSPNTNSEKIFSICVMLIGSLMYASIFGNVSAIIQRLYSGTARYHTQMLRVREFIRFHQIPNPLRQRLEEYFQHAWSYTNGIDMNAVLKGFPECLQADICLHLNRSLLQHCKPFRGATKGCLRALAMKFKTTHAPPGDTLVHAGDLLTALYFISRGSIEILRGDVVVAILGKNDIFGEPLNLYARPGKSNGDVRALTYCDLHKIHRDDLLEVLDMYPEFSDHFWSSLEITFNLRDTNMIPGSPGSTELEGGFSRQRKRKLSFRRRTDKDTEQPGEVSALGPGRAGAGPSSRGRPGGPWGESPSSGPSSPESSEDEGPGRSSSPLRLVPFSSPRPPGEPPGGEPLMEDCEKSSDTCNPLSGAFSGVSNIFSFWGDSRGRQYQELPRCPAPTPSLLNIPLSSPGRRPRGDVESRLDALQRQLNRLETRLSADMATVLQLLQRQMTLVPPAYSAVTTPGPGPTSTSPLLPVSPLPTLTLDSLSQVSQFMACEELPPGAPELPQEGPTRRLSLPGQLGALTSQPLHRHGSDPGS

SMILES	hERG current change (%, negative = inhibition) at 10uM
COc1ccc(CCNCc2cccc(C(F)(F)F)c2)cc1OC.O=C(O)C(=O)O	0.584%
COc1ccc(-n2nc3c(c2NC(=O)COc2ccccc2)CS(=O)C3)cc1 (centres unmarked)	-28.2%
CCOc1ccc2nc(N3CCCCCC3)sc2c1	-19.2%
CC(C)C(=O)c1cn(Cc2ccccc2C#N)c2ccccc12	-10.8%
O=C(NCCCN1CCN(c2ccccc2)CC1)Nc1ccccc1C(F)(F)F	-49.3%
CCCCc1nnc(SCC(=O)Nc2nccs2)n1CC	4.93%
Cc1cc(C)c(NC(=O)COC(=O)c2c(C)noc2C)c(Cl)c1	13.8%
CCCN1CCN(C(=O)C2CCCN(c3ncnc4c3nc3n4CCCCC3)C2)CC1 (centres unmarked)	-1.04%
CCCCN(CC)CCCNC(=S)Nc1ccc2nc(N3CCN(C)CC3)cc(C)c2c1	5.19%
CC(C)CC(=O)NC(=S)Nc1sc2c(c1C(N)=O)CCC2	15.7%
CC12CCC(=O)N1C(C(=O)N1CCN(c3cccc(Cl)c3)CC1)CS2 (centres unmarked)	-19.4%
COc1ccc(NC(=S)N2CCN(C(=O)c3ccco3)CC2)cc1	-6.29%
CCOc1cc(N2CCOCC2)c(OCC)cc1NC(=O)CN1C(=O)C2CC=CCC2C1=O (centres unmarked)	-8.84%
Cc1cc(Nc2cccc(F)c2)n2c(n1)nc1ccccc12	3.44%
O=C(CN1CCN(c2ccc(F)cc2)CC1)Nc1nccs1	-1.39%
Oc1ccccc1N=N/C(=N/Nc1ccccc1O)c1ccccc1	8.83%
O=C(CC(c1ccccc1)c1cc(Br)ccc1O)NCCCN1CCOCC1 (centres unmarked)	-31.3%
CCn1c(=O)c(C(=O)CN(C)Cc2cccc(OC)c2OC)c(N)n(Cc2ccccc2)c1=O	-50.3%
CCN1CCN(c2cc(C)c3cc(NC(=O)Cc4ccc(OC)c(OC)c4)ccc3n2)CC1	-10.5%
COc1ccc(N(C(=O)c2cnsn2)C(C(=O)NC2CCCCC2)c2ccncc2)cc1 (centres unmarked)	-26.7%
CCOC(=O)/C=C1\SCC(=O)N1CC(=O)NC(C)C	21.2%
Cc1cc(NCCO)c2ccccc2n1.Cl	6.81%
CCN(C(=O)CN1CCOCC1)c1c(N)n(Cc2ccccc2)c(=O)[nH]c1=O	22.2%
NS(=O)(=O)c1ccc(CNC(=O)CSc2ccccc2)cc1	14.5%
O=C(CSC1=Nc2ccccc2C2=NC(CC(=O)NCc3ccco3)C(=O)N12)NCC1CCCO1 (centres unmarked)	7.92%
CC(c1ccccc1)n1c(CCCO)nc2ccccc21 (centres unmarked)	-2.26%
CC(=O)c1c(C)[nH]c(C(=O)Nc2nc(-c3ccc(-c4ccccc4)cc3)cs2)c1C	19.3%

SMILES	hERG current change (%, negative = inhibition) at 10uM
CC(=O)c1ccccc1OCc1ccc(C(=O)c2ccccc2)cc1	-51.7%
C=C(C)c1cccc(C(C)(C)NC(=O)NCC2CCCO2)c1 (centres unmarked)	3.74%
COc1ccccc1N1CCN(S(=O)(=O)c2ccc(-n3cnnn3)cc2)CC1	-72%
CCCn1c(O)c(CN2CCCCC2)c(C)c(C#N)c1=O	15.5%
COc1ccc(Br)cc1/C=N/Nc1ccccn1	14.8%
O=C(Nc1ccc(CN2CCCCC2)cc1)Nc1ccccc1Cl	-59%
CCCCn1nc(C(=O)NCC2COc3ccccc3O2)c2ccccc2c1=O (centres unmarked)	-49.1%
Cc1ccc(NNC(=O)C(O)(c2cccc(C(F)(F)F)c2)c2cccc(C(F)(F)F)c2)cc1	-7.55%
CC(Sc1nnc(C2CC2)n1C1CC1)C(=O)Nc1cccc(S(=O)(=O)N2CCOCC2)c1 (centres unmarked)	-11.8%
NC(=O)Nc1cc(Cl)ccc1Cl	2.21%
COc1ccc(CCNC(=O)C2CCCN(S(C)(=O)=O)C2)cc1OC (centres unmarked)	12%
CN(C)/C=C(\C(=O)c1ccc(F)cc1F)c1nnnn1-c1ccccc1	21.1%
COc1ccc2ncc(S(=O)(=O)c3ccccc3)c(N3CCC4(CC3)OCCO4)c2c1	-63.3%
CCOC(=O)c1[nH]c2ccccc2c1NC(=S)Nc1cccc(C)c1C	-5.81%
CC(=O)c1c(N2CCCC2)nc(=S)n(-c2ccccc2)c1C	-0.251%
COc1cc(C)c(C(=O)Oc2cc(C)c(C(=O)O)c(O)c2)c(O)c1	11.5%
Cc1cc(C)cc(NC(=O)Cn2c(-c3ccccc3Cl)nc3ccccc32)c1	5.5%
Cc1ccc(Nc2c(-c3ccccn3)nc3cc(C)ccn23)cc1	-48.1%
COc1ccc(NC2CCN(C3CC(=O)N(c4ccc(F)c(Cl)c4)C3=O)CC2)cc1 (centres unmarked)	-54.8%
CCc1ccc2nc(SCC(=O)Nc3nnc(C)s3)c(C)cc2c1	16%
Cc1c(C(=O)N2CCCCC2)c(S(=O)(=O)Nc2ccc(F)cc2F)c(C)n1C	21.9%
O=C(/C=C/c1ccco1)Nc1ccc(Oc2ccccc2)cc1	-5.74%
CN1CCN(c2nc(NCCOC34CC5CC(CC(C5)C3)C4)nc(OCC(F)(F)F)n2)CC1	-60.8%
Nc1c(C(=O)NCc2ccc3c(c2)OCO3)c2nc3ccccc3nc2n1CCCN1CCOCC1	1.46%
O=C(COC(=O)c1ccc(F)cc1F)NCCNC(=O)COC(=O)c1ccc(F)cc1F	16.8%
CCOc1nc(NCCN2CCOCC2)nc(Nc2ccc(C)cc2)n1	-65.3%

— article PMC4336329 (PLoS ONE, 2015)
